According to PubChem BioAssay (EPA / NIEHS):
Records with an inconclusive call do not appear. Activity calls are given as the source filed them. Rule for the calls: active = hit-call score of the fitted dose curve at least 0.9, where 1 is the maximum; inconclusive = response in the unintended direction; inactive = score below 0.9.

How the values were obtained:
[1] = target: Adenosine receptor A1 (Bos taurus) (UniProt P28190); assay: NVS_GPCR_bAdoR_NonSelective: NovaScreen (NVS) G Protein-Coupled Receptor Assay for bovine Adenosine Receptor (AdoR), Non-selective Binding (AID 2283244)
How it was run: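 Cell-free binding with membranes from bovine striatum: radioligand displaced by test chemical, read after 1 h by filtration and scintillation. Single-point 25 uM duplicate primary, 50 uM top concentration in follow-up curves, DMSO baseline.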

[2] = system: guinea pig Leukotriene B4 Receptor (LTB4), gene 100379538; assay: NVS_GPCR_gLTB4: NovaScreen (NVS) G Protein-Coupled Receptor Assay for guinea pig Leukotriene B4 Receptor (LTB4) (AID 2283247)
How it was run: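 Membranes from guinea pig spleen incubated 2 h with radioligand and compound; bound counts measured by filtration and scintillation. Screened first at 25 uM in duplicate, then actives titrated to a 50 uM top concentration relative to DMSO.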

[3] = target: guinea pig Leukotriene D4 Receptor (LTD4), CYSLTR1 (gene 100135514) (UniProt Q2NNR5); assay: NVS_GPCR_gLTD4: NovaScreen (NVS) G Protein-Coupled Receptor Assay for guinea pig Leukotriene D4 Receptor (LTD4) (AID 2283248)
How it was run: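 Guinea pig lung membrane preparation; bound radioligand measured by filter scintillation after 1 h, loss of signal versus DMSO marking displacement. Compounds tested at 25 uM in duplicate, hits retested to max 50 uM.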

[4] = target: human Serotonin, 5-Hydroxytryptamine Receptor 5A (5HT5A), HTR5A (gene 3361) (UniProt P47898); assay: NVS_GPCR_h5HT5A: NovaScreen (NVS) G Protein-Coupled Receptor Assay for human Serotonin, 5-Hydroxytryptamine Receptor 5A (5HT5A) (AID 2283251)
How it was run: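 Membranes from HEK293 cells, radioligand binding read by filtration and scintillation after 1 h. Single-concentration duplicate testing at 25 uM, then concentration-response for actives; positive-direction fitting relative to DMSO.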

[5] = target: human Serotonin, 5-Hydroxytryptamine Receptor 7 (5HT7), HTR7 (gene 3363) (UniProt P34969); assay: NVS_GPCR_h5HT7: NovaScreen (NVS) G Protein-Coupled Receptor Assay for human Serotonin, 5-Hydroxytryptamine Receptor 7 (5HT7) (AID 2283255);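 note: hits reduce specific radioligand binding relative to DMSO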
How it was run: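 Filter-bound radioactivity counted after 1 h, with loss of specific radioligand binding fitted against DMSO. Membrane protein came from CHO cells expressing human 5HT7. Chemicals were tested first at 25 uM in duplicate, then in concentration series if active.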

[6] = target: human Adenosine A2a Receptor (AdoRA2a), ADORA2A (gene 135) (UniProt P29274); assay: NVS_GPCR_hAdoRA2a: NovaScreen (NVS) G Protein-Coupled Receptor Assay for human Adenosine A2a Receptor (AdoRA2a) (AID 2283256)
How it was run: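 HEK293-derived receptor preparation, radioligand displacement, 1.5 h, filtration + scintillation read. Loss of bound signal scored vs DMSO. Single-point 25 uM in duplicate first, then concentration-response for actives.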

[7] = target: human Adrenergic, Alpha 2c Receptor (Adra2C), ADRA2C (gene 152) (UniProt P18825); assay: NVS_GPCR_hAdra2C: NovaScreen (NVS) G Protein-Coupled Receptor Assay for human Adrenergic, Alpha 2c Receptor (Adra2C) (AID 2283259)
How it was run: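 Screened first in duplicate at 25 uM, with actives then run as concentration series. Membranes from Sf9 cells were exposed for 1 h, and displacement of radioligand was counted after filtration, using DMSO as baseline.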

[8] = system: rat Monoamine Oxidase, MAO-A, Central (MAOAC), gene 29253; assay: NVS_ENZ_rMAOAC: NovaScreen (NVS) Enzymatic Assay for rat Monoamine Oxidase, MAO-A, Central (MAOAC) (AID 2283243);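 note: potency refers to inhibition seen as signal drop below DMSO baseline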
How it was run: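 Lysate-based radiometric enzyme assay using rat brain tissue; 1.5 h treatment; 25 uM single-point duplicate screen, concentration-response follow-up; loss of signal versus DMSO.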

[9] = target: human Serotonin, 5-Hydroxytryptamine Receptor 2A (5HT2A), HTR2A (gene 3356) (UniProt P28223); assay: NVS_GPCR_h5HT2A: NovaScreen (NVS) G Protein-Coupled Receptor Assay for human Serotonin, 5-Hydroxytryptamine Receptor 2A (5HT2A) (AID 2283249)
How it was run: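 Radioligand displacement on human cortex tissue extract, counted by filtration and scintillation 1.5 h post-dosing. Initial single-concentration screen at 25 uM in duplicate, concentration series in follow-up; DMSO as baseline.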

[10] = system: guinea pig Muscarinic, Peripheral (Mperiperal) Receptor, Non-selective Binding, gene 100379235; assay: NVS_GPCR_gMPeripheral_NonSelective: NovaScreen (NVS) G Protein-Coupled Receptor Assay for guinea pig Muscarinic, Peripheral (Mperiperal) Receptor, Non-selective Binding (AID 2283250)
How it was run: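 Screened in duplicate at 25 uM, hits retested in concentration series to 50 uM max, using bladder membrane radioligand displacement from guinea pig. Filtration and scintillation counting 1 h post-dose, fitted relative to DMSO.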

[11] = target: human Adrenergic, Alpha 2A Receptor (Adra2A), ADRA2A (gene 150) (UniProt P08913); assay: NVS_GPCR_hAdra2A: NovaScreen (NVS) G Protein-Coupled Receptor Assay for human Adrenergic, Alpha 2A Receptor (Adra2A) (AID 2283257)
How it was run: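 Displacement of a specific radioligand from HT29 membrane protein was counted by filter scintillation after 1 h. Compounds were screened in duplicate at 25 uM, and actives were retested in concentration series. Fitting was positive-direction against DMSO.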

[12] = target: Beta-2 adrenergic receptor (Homo sapiens) (UniProt P07550); assay: NVS_GPCR_hAdrb2: NovaScreen (NVS) G Protein-Coupled Receptor Assay for human Adrenergic, Beta 2 Receptor (Adrb2) (AID 2283261)
How it was run: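 Compounds screened in duplicate at 25 uM, then actives in concentration series. Human beta-2 receptor from CHO material, cell-free; radioligand displacement after 1 h measured by filtration and scintillation against DMSO baseline.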

[13] = target: human Adrenergic, Beta 3 Receptor (Adrb3), ADRB3 (gene 155) (UniProt P13945); assay: NVS_GPCR_hAdrb3: NovaScreen (NVS) G Protein-Coupled Receptor Assay for human Adrenergic, Beta 3 Receptor (Adrb3) (AID 2283262)
How it was run: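 A cell-free filter binding assay read by scintillation counting, with displacement of a specific radioligand measured after 1 hour. The receptor source was SK-N-MC extracts (cells pretreated with isoproterenol and 8-bromo-cAMP). Compounds were first tested at 25 uM in duplicate and then in concentration series.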

[14] = target: guinea pig Opioid, Kappa 1 Receptor (OpiateK), OPRK1 (gene 100135587) (UniProt P41144); assay: NVS_GPCR_gOpiateK: NovaScreen (NVS) G Protein-Coupled Receptor Assay for guinea pig Opioid, Kappa 1 Receptor (OpiateK) (AID 2283252);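 note: radioligand displacement from kappa opioid receptor in guinea pig cerebellar membranes; active means reduced radioligand binding relative to DMSO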
How it was run: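 Radioligand competition binding using guinea pig cerebellum membrane fraction; 2 h exposure; filter radiodetection. Single concentration 25 uM (duplicate), follow-up concentration-response for actives.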

[15] = system: bovine Histamine 1 Receptor (H1), gene 281231; assay: NVS_GPCR_bH1: NovaScreen (NVS) G Protein-Coupled Receptor Assay for bovine Histamine 1 Receptor (H1) (AID 2283246)
How it was run: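 Hits from a 25 uM duplicate primary screen were retested in concentration series (top 50 uM); binding measured as scintillation-counted displacement of radioligand from bovine cerebellar membranes after 1 h, normalised to DMSO.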

[16] = target: human Serotonin, 5-Hydroxytryptamine Receptor 6 (5HT6), HTR6 (gene 3362) (UniProt P50406); assay: NVS_GPCR_h5HT6: NovaScreen (NVS) G Protein-Coupled Receptor Assay for human Serotonin, 5-Hydroxytryptamine Receptor 6 (5HT6) (AID 2283253)
How it was run: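 Filter scintillation counting of radioligand displacement from HEK293-expressed 5HT6, 1 hour post-dose, with loss of signal relative to DMSO. Single 25 uM duplicates first, with concentration series for confirmation.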

[17] = NVS_GPCR_bNPY_NonSelective: NovaScreen (NVS) G Protein-Coupled Receptor Assay for bovine Neuropeptide Y (NPY) Receptor, Non-selective Binding (AID 2283245)
How it was run: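 Displacement of radioligand from bovine hippocampal membrane receptors, read by filtration and scintillation counting after 1 hour. Concentration-response to a top of 50 uM followed a 25 uM duplicate primary screen. Loss of signal versus DMSO.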

[18] = target: human Adenosine A1 Receptor (AdoRA1), ADORA1 (gene 134) (UniProt P30542); assay: NVS_GPCR_hAdoRA1: NovaScreen (NVS) G Protein-Coupled Receptor Assay for human Adenosine A1 Receptor (AdoRA1) (AID 2283254)
How it was run: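 Radioligand binding was run on human cortical membranes, cell-free, with filter-based scintillation counting 1 h after dosing. The primary screen was duplicate at 25 uM, followed by concentration series. Signal loss versus DMSO was fitted positive-direction.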

[19] = target: human Adrenergic, Beta 1 Receptor (Adrb1), ADRB1 (gene 153) (UniProt P08588); assay: NVS_GPCR_hAdrb1: NovaScreen (NVS) G Protein-Coupled Receptor Assay for human Adrenergic, Beta 1 Receptor (Adrb1) (AID 2283258)
How it was run: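 Membranes/protein extracted from human neuroepithelioma cells, radioligand competition binding read by filtration and scintillation 2 h post-dose. Single 25 uM duplicate screen, then concentration-response follow-up; DMSO as negative control.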

[20] = target: Type-1 angiotensin II receptor (Homo sapiens) (UniProt P30556); assay: NVS_GPCR_hAT1: NovaScreen (NVS) G Protein-Coupled Receptor Assay for human Angiotensin II receptor type 1 (AT1) (AID 2283263)
How it was run: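 Hits from a 25 uM duplicate screen (threshold e.g. 30% inhibition) were run in concentration-response with 50 uM top concentration. Displacement of specific radioligand from KAN-TS membrane preparations measured after 3 h by filter scintillation, DMSO as baseline.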

Measured: AC50

Chain of human Serotonin, 5-Hydroxytryptamine Receptor 5A (5HT5A), HTR5A (gene 3361) (P47898 whole entry, looked up): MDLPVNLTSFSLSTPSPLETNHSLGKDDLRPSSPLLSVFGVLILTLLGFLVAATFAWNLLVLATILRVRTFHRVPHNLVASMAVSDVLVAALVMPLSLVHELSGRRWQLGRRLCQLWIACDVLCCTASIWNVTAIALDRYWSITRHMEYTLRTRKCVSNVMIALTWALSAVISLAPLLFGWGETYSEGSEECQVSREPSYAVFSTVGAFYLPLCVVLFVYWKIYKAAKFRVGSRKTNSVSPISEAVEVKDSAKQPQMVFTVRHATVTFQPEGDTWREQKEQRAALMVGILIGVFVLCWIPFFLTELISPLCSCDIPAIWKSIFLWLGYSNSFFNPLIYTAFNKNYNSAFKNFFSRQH
Chain of Adenosine receptor A1 (Bos taurus) (P28190 whole entry, looked up): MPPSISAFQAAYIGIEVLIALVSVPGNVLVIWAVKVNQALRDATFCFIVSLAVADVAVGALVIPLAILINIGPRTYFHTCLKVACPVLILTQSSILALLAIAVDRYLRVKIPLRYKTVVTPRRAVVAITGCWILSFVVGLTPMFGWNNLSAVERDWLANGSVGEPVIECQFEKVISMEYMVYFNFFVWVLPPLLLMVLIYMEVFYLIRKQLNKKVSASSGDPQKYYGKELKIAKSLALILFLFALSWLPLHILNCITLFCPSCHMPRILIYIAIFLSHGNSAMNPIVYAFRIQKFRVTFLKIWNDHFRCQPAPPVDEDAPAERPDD
Chain of guinea pig Leukotriene D4 Receptor (LTD4), CYSLTR1 (gene 100135514) (Q2NNR5 whole entry, looked up): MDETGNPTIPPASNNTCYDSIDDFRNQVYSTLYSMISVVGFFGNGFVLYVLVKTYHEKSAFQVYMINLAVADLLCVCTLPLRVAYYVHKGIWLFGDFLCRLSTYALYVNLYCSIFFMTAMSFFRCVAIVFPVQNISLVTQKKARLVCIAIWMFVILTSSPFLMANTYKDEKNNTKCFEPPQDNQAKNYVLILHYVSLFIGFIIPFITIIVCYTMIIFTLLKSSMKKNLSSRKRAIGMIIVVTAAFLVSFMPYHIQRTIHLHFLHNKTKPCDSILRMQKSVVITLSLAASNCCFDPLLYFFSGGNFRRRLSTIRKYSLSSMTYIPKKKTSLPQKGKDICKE
Chain of human Serotonin, 5-Hydroxytryptamine Receptor 6 (5HT6), HTR6 (gene 3362) (P50406 whole entry, looked up): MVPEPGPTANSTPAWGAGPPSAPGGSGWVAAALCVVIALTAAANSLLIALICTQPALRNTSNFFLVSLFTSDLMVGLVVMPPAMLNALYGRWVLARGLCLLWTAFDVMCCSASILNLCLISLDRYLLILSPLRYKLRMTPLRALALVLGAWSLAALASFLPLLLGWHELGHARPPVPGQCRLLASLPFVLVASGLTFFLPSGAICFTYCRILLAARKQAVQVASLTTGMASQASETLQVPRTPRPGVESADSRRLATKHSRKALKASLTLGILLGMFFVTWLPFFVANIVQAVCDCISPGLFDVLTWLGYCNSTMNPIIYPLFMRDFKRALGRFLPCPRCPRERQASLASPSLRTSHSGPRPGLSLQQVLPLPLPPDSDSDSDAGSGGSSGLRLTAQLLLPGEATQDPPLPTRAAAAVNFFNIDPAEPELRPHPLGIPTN
Chain of guinea pig Opioid, Kappa 1 Receptor (OpiateK), OPRK1 (gene 100135587) (P41144 whole entry, looked up): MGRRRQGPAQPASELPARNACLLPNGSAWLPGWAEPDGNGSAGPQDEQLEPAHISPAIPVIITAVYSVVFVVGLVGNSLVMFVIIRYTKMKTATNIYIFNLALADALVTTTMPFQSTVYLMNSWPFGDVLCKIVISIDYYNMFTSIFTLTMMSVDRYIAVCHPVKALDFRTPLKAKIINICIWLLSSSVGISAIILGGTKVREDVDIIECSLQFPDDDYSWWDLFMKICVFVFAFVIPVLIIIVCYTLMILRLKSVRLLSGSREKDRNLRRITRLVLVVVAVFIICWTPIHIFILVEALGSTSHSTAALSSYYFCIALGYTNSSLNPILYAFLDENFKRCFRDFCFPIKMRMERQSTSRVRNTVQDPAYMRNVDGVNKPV
Chain of human Adrenergic, Alpha 2c Receptor (Adra2C), ADRA2C (gene 152) (P18825 whole entry, looked up): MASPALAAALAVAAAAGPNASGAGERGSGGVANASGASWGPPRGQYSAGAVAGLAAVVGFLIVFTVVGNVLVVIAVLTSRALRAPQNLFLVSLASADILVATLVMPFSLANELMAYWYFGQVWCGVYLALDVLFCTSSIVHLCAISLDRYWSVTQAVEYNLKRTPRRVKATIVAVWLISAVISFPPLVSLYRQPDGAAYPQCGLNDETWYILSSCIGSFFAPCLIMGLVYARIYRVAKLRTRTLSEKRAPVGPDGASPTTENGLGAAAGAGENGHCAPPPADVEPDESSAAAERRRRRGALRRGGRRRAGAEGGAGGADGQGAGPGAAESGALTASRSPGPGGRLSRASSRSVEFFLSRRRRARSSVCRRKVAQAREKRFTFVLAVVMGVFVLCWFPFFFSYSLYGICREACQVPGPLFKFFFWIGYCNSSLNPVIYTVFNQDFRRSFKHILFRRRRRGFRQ
Chain of human Adrenergic, Beta 3 Receptor (Adrb3), ADRB3 (gene 155) (P13945 whole entry, looked up): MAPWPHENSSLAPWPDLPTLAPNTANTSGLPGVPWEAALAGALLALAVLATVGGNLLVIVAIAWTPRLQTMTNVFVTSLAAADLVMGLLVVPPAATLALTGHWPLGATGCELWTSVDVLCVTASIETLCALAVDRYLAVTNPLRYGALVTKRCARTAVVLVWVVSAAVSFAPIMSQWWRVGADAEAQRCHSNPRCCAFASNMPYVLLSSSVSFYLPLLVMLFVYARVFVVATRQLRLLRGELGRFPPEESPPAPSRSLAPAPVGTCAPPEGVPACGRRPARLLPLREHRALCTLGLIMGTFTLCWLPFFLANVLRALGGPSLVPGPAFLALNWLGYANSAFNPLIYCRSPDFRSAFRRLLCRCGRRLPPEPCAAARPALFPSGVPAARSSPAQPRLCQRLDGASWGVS
Chain of human Serotonin, 5-Hydroxytryptamine Receptor 2A (5HT2A), HTR2A (gene 3356) (P28223 whole entry, looked up): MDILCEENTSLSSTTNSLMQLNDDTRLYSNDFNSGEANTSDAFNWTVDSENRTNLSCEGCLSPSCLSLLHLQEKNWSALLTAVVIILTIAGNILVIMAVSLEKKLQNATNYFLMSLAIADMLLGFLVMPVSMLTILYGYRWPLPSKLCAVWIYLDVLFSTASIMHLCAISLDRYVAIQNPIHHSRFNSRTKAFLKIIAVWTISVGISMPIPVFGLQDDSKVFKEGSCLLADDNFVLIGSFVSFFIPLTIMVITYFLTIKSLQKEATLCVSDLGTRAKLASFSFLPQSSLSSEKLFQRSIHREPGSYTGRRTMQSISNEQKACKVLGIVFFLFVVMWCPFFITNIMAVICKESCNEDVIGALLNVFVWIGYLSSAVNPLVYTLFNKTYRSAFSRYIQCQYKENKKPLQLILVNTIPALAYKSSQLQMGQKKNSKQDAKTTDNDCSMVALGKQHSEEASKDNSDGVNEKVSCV
Chain of human Serotonin, 5-Hydroxytryptamine Receptor 7 (5HT7), HTR7 (gene 3363) (P34969 whole entry, looked up): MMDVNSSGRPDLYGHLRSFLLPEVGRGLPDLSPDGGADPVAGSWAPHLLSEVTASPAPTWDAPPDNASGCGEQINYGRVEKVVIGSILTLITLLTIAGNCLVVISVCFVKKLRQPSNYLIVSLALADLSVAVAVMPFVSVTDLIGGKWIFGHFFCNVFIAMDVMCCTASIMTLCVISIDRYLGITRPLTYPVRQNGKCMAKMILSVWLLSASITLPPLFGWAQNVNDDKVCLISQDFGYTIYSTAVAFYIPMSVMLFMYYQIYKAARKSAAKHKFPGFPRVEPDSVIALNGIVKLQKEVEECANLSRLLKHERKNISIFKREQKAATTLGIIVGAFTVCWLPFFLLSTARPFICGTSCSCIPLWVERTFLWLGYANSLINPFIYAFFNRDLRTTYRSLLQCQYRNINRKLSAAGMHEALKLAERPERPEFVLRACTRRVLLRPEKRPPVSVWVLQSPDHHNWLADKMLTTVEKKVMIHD
Chain of human Adrenergic, Alpha 2A Receptor (Adra2A), ADRA2A (gene 150) (P08913 whole entry, looked up): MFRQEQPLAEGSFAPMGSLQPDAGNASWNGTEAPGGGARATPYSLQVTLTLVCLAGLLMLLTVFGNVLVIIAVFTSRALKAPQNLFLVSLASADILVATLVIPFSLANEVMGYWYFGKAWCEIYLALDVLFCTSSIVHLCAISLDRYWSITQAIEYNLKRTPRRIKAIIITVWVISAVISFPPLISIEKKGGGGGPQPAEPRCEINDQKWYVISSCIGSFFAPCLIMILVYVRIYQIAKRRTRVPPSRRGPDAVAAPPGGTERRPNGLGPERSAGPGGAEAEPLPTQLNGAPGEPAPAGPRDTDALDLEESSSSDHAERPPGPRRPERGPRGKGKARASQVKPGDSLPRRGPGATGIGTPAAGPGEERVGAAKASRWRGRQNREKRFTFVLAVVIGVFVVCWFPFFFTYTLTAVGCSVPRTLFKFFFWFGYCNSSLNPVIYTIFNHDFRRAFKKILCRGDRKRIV
Chain of human Adenosine A2a Receptor (AdoRA2a), ADORA2A (gene 135) (P29274 whole entry, looked up): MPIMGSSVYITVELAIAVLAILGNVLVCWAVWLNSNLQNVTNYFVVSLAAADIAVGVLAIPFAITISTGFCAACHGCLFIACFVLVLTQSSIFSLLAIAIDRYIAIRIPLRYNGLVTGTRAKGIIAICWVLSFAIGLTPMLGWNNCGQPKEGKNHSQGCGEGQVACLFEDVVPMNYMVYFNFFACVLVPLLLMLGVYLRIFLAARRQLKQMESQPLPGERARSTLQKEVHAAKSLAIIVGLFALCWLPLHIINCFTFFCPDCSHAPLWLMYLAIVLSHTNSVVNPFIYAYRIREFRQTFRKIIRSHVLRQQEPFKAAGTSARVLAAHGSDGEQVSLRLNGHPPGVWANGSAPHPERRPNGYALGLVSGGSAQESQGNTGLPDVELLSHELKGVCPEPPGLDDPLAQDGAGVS
Chain of Type-1 angiotensin II receptor (Homo sapiens) (P30556 whole entry, looked up): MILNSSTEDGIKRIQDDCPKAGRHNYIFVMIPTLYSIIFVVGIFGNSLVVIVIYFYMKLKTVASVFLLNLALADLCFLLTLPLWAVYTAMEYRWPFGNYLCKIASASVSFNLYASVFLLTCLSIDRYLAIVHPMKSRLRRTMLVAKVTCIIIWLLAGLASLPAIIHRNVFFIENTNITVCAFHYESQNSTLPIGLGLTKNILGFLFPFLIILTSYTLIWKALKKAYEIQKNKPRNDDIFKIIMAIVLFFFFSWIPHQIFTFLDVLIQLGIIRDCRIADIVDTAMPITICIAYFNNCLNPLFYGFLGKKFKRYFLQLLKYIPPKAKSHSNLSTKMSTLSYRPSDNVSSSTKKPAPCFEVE

O=C(O)C(F)(F)C(F)(F)C(F)(F)C(F)(F)C(F)(F)C(F)(F)C(F)(F)C(F)(F)C(F)(F)C(F)(F)F
active: [2] 5.1 µM | [5] 12.9 µM | [6] 2.43 µM | [7] 4.5 µM
inactive: [1] | [3] | [4]

CCN1CCC2(CC1)COc1cc3c(cc12)N(C(=O)c1ccc(-c2ccc(-c4nnc(C)o4)cc2C)cc1)CC3
active: [8] 23.4 µM | [9] 10.2 µM | [10] 1.79 µM | [4] 23.4 µM | [5] 23.4 µM | [11] 13.9 µM | [7] 14.3 µM | [12] 23.4 µM
inactive: [13]

Clc1ccc(C2(Cn3cncn3)CC(Br)CO2)c(Cl)c1 (stereo not given)
active: [14] 11.8 µM

Oc1ccc(-c2ccccc2)cc1
active: [8] 13.8 µM

CC(C)(C)c1cc(O)ccc1O
inactive: [1]

C[C@@H]1C[C@@H]([C@H](O)CC2CC(=O)NC(=O)C2)C(=O)[C@@H](C)C1
inactive: [15]

CCOP(=S)(OCC)Oc1nc(Cl)c(Cl)cc1Cl
inactive: [5]

O=S(=O)(c1ccc(Cl)cc1)c1ccc(Cl)cc1
inactive: [8]

CCOC(=O)Nc1cccc(OC(=O)Nc2ccccc2)c1
active: [8] 5.76 µM

CCC(=O)C(CC(C)N(C)C)(c1ccccc1)c1ccccc1 (stereo not given)
active: [9] 5.61 µM | [10] 7.94 µM | [4] 6.69 µM | [14] 1.42 µM | [16] 18.1 µM | [5] 3.59 µM | [11] 16 µM
inactive: [7] | [13]

ClCCBr
inactive: [3]

O=[N+]([O-])c1ccc2c3c(cccc13)CC2
active: [8] 6.28 µM

Cn1sc(Cl)cc1=O
inactive: [1] | [14] | [16]

CC(=O)[O][Hg][c]1ccccc1
active: [1] 25 µM | [17] 4.57 µM | [2] 3.45 µM | [3] 1.58 µM | [9] 19.1 µM | [10] 6 µM | [4] 0.791 µM | [14] 31.4 µM | [16] 1.32 µM | [18] 25 µM | [5] 0.577 µM | [6] 6.98 µM | [11] 20.1 µM | [19] 0.993 µM | [7] 0.252 µM | [12] 0.934 µM | [13] 6.02 µM | [20] 15.1 µM
